Source: PubChem BioAssay AID720597 (Broad Institute, 2013)
Entries with a potency or affinity are not part of this list. Calls of active or inactive are those of the source.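 The calls were made as follows: active = fitted half-maximal dose no more than twice the top valid tested dose, for compounds that lower signal; inconclusive = fit invalid, or curve flat with activity between -70 and -30; inactive = potency past limit, curve flat within ±30, or signal increasing.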

Target: NAD-dependent protein deacylase sirtuin-5, mitochondrial (Homo sapiens) (UniProt Q9NXA8)
Assay: blockers of sirtuin-5 peptide desuccinylation – biochemical, fluorescence imaging, cherry-pick, set 6, dose response (AID 720597);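 also: lower AMC signal can also come from blocking the trypsin step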

NAD-dependent protein deacylase sirtuin-5, mitochondrial (Homo sapiens), sequence (Q9NXA8 whole entry, looked up): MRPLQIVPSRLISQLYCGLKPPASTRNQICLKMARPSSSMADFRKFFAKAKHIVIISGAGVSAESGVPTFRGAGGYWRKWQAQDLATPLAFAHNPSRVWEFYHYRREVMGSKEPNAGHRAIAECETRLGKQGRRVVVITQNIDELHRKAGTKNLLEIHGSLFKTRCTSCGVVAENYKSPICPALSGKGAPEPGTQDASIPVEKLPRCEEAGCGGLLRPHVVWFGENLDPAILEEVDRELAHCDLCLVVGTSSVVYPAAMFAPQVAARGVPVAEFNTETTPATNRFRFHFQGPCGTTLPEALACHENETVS

Row | Structure (SMILES) | outcome
1 | COc1ccc(S(=O)(=O)N(C)C[C@@H]2OCCCC[C@@H](C)Oc3ccc(NS(=O)(=O)c4ccc(F)cc4)cc3C(=O)N([C@@H](C)CO)C[C@@H]2C)cc1 | inactive
2 | COc1ccc(S(=O)(=O)Nc2ccc3c(c2)C(=O)N([C@@H](C)CO)C[C@@H](C)[C@H](CN(C)Cc2ccc(C(F)(F)F)cc2)OCCCC[C@H](C)O3)cc1 | inactive
3 | C[C@@H]1CN([C@@H](C)CO)S(=O)(=O)c2ccc(C#CC3CC3)cc2O[C@H]1CN(C)Cc1ccccc1F | inactive
4 | Cc1ccc(S(=O)(=O)N[C@H]2CC[C@@H](CCn3cc(C(C)C)nn3)O[C@H]2CO)cc1 | inactive
5 | COc1ccc(S(=O)(=O)Nc2ccc3c(c2)C(=O)N([C@H](C)CO)C[C@@H](C)[C@H](CN(C)Cc2ccc(C(F)(F)F)cc2)OCCCC[C@@H](C)O3)cc1 | inactive
6 | C[C@@H]1CN([C@H](C)CO)C(=O)c2cc(NC(=O)Cc3ccccc3)ccc2O[C@@H]1CN(C)Cc1ccc(Oc2ccccc2)cc1 | inactive
7 | COc1ccccc1S(=O)(=O)N(C)C[C@H]1Oc2cc(C#CCC(C)C)ccc2S(=O)(=O)N([C@H](C)CO)C[C@@H]1C | inactive
8 | CCCC(=O)Nc1ccc2c(c1)OC[C@H](C)N(Cc1ccccc1)C[C@H](C)[C@H](OC)CN(C)C2=O | inactive
9 | Cc1ccc(S(=O)(=O)Nc2ccc3c(c2)C(=O)N([C@H](C)CO)C[C@H](C)[C@H](CN(C)Cc2ccc(C(F)(F)F)cc2)OCCCC[C@H](C)O3)cc1 | inactive
10 | CCCNC(=O)N1[C@@H]2Cn3c(cccc3=O)[C@H]1[C@@H](C(=O)N1CCC(Cc3ccccc3)CC1)[C@@H]2CO | inactive
11 | C[C@H]1CN([C@@H](C)CO)C(=O)c2c(c3ccccc3n2C)-c2ccccc2CO[C@H]1CN(C)Cc1cccc2c1OCCCO2 | inactive
12 | Cc1noc(C)c1NC(=O)N(C)C[C@H]1OCCCC[C@@H](C)Oc2ccc(NS(=O)(=O)c3c(C)noc3C)cc2C(=O)N([C@H](C)CO)C[C@@H]1C | inactive
13 | O=C(NC1CCCCC1)[C@@H]1[C@@H](CO)[C@@H]2Cn3c(cccc3=O)[C@H]1N2CC1CCCCC1 | inactive
14 | C[C@@H]1CN([C@@H](C)CO)C(=O)Cc2cc(NC(=O)Nc3ccc4c(c3)OCO4)ccc2O[C@@H]1CN(C)CC1CCCCC1 | inactive
15 | C[C@H]1CN([C@@H](C)CO)C(=O)c2cc(C#CCN(C)C)cnc2O[C@@H]1CN(C)Cc1ccncc1 | inactive
16 | CC(C)C#Cc1cnc2c(c1)C(=O)N([C@@H](C)CO)C[C@H](C)[C@H](CN(C)C(=O)c1ccccc1)O2 | inactive
17 | Cc1ccc(S(=O)(=O)N(C)C[C@H]2Oc3ccc(NC(=O)Nc4cccc5ccccc45)cc3CC(=O)N([C@@H](C)CO)C[C@H]2C)cc1 | inactive
18 | Cc1noc(C)c1NC(=O)N[C@@H]1C=C[C@@H](CC(=O)Nc2ccccc2)O[C@H]1CO | inactive
19 | CN(C)C(=O)c1cccc(-c2ccc([C@@H]3[C@H](CO)N4C(=O)CN(C(=O)C5CC5)C[C@@H]34)cc2)c1 | inactive
20 | COc1ccc(S(=O)(=O)Nc2ccc3c(c2)C(=O)N([C@H](C)CO)C[C@H](C)[C@@H](CN(C)Cc2ccc(C(F)(F)F)cc2)OCCCC[C@@H](C)O3)cc1 | inactive
21 | O=C(Nc1cc(F)ccc1F)N1CCCCN2[C@H](CO)[C@H](c3ccc(-c4ccccc4)cc3)[C@H]2C1 | inactive
22 | CCCC(=O)Nc1ccc2c(c1)OC[C@@H](C)N(Cc1ccccc1)C[C@@H](C)[C@@H](OC)CN(C)C2=O | inactive
23 | COc1ccc(S(=O)(=O)Nc2ccc3c(c2)CC(=O)N([C@@H](C)CO)C[C@@H](C)[C@H](CN(C)S(=O)(=O)c2ccc(C)cc2)O3)cc1 | inactive
24 | CC(C)CC#Cc1ccc2c(c1)O[C@@H](CN(C)C(=O)Nc1ccccc1F)[C@@H](C)CN([C@@H](C)CO)S2(=O)=O | inactive
25 | COCC#Cc1ccc2c(c1)O[C@@H](CN(C)CC1CCCC1)[C@H](C)CN([C@@H](C)CO)S2(=O)=O | inactive
26 | COc1ccc(S(=O)(=O)N(C)C[C@@H]2Oc3ncc(C#CCN(C)C)cc3C(=O)N([C@H](C)CO)C[C@@H]2C)cc1 | inactive
27 | COc1ccc(NC(=O)Nc2ccc3c(c2)C(=O)N([C@@H](C)CO)C[C@H](C)[C@@H](CN(C)Cc2ccccc2)OCCCC[C@H](C)O3)cc1 | inactive
28 | COc1ccc(S(=O)(=O)N(C)C[C@H]2Oc3ccc(NC(=O)NC4CCCCC4)cc3C(=O)N([C@H](C)CO)C[C@@H]2C)cc1 | inactive
